# Test results reported in PubChem BioAssay AID1851 (National Center for Advancing Translational Sciences (NCATS), 2009).
# Several values for one entry are separate records, joined by “and”; a condition that tells them apart may be missing. Equal values may be shown once. The whole screen tested about 16,000 compounds, of which about 2,600 (16%) were called active. Not shown: some 20% with an inconclusive outcome. Only a selection was taken, and actives are over-represented in it overall. Values without a mark were called inactive. The call rests on the fitted dose curve; in most records, active means well fitted curve in the direction sought with a large enough effect; inconclusive means small, poorly fitted or top-dose-only effect, or effect the other way; inactive means no such curve, though single readings can be large or run the other way.
# Biological target: Cytochrome P450 2D6 (Homo sapiens) (UniProt P10635)
# Sequence (P10635 whole entry, looked up): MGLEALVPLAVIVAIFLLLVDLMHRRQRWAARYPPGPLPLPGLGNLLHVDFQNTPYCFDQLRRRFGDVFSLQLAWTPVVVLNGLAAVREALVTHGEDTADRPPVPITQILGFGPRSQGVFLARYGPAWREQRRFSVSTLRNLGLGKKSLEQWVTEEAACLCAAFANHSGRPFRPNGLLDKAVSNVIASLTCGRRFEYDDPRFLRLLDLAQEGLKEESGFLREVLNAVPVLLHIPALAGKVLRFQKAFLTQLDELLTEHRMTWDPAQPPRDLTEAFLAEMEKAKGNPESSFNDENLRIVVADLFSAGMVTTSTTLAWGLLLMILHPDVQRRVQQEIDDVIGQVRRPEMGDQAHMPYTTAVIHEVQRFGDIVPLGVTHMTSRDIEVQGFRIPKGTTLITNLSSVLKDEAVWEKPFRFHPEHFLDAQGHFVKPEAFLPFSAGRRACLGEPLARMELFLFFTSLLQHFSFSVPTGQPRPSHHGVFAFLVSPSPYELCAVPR
# Test: Cytochrome panel assay with activity outcomes
# Settings: recombinant CYP, pro-luciferin dealkylation, luminescence, p450-cyp2d6; series mostly up to 57.1 µM
# On the % scale 0 is the no-effect control and ±100 the full control effect.
Compound,AC50,"activity, negative = inhibition"
Cn1cccc1CNCCc1ccccc1,2.51 µM (active),–
CC(=O)O[C@H]1CC[C@@]2(C)[C@@H](CC[C@H]3[C@H]2CC(=O)[C@]2(C)[C@@H]3C[C@@H](N3CC3)[C@H]2C(C)=O)C1,–,-8.74% [at 11.4 µM]
CC(C)N[C@@H](C)Cc1ccc(I)cc1,0.1 µM (active),–
CNCCc1ccc(O)c(O)c1,inactive,–
NC[C@@H](O)CSP(=O)(O)O,–,3.14% [at 11.4 µM]
Cc1cc(C(C)(C)C)cc(C)c1CC1=NCCN1,31.6 µM (active) and 3.98 µM (active),–
C[N+]1(C)[C@@H]2CC[C@H]1CC(OC(=O)[C@@H](CO)c1ccccc1)C2 (stereo not given in full),inactive,–
C[C@@H](C(=O)OC1C[C@H]2CC[C@@H](C1)N2C)c1ccc(Br)cc1 (stereo not given in full),3.98 µM (active),–
CC(C)c1ccc(C(c2c(O)c3ccccc3oc2=O)c2c(O)c3ccccc3oc2=O)cc1,–,2.43% [at 11.4 µM]
Oc1ccc(CCNCc2cc3c(cc2Br)OCO3)cc1,0.316 µM (active),–
NC(N)=NN=Cc1c(Cl)cccc1Cl,10 µM (active),–
CC(=O)[C@@H]1CC[C@@H]2[C@@H]3CCC4=CC(=O)CC[C@@]4(C)[C@H]3CC[C@]21C,–,-11.4% [at 25.6 µM]
CCCCN1C(=O)/C(=C/c2ccc(N(C)C)cc2)C(=O)N(Cc2ccco2)C1=O,inactive,–
CN1CC[C@@]23c4ccccc4N[C@H]1[C@]21CCN(C)[C@@H]3Nc2ccccc21,–,-7.44% [at 25.6 µM]
CCOC(=O)N1CCC(NC(=O)CCc2nc(C3=CCN(C)CC3)no2)CC1,inactive,–
COc1ccccc1CN1CCCC2(CCN(C(=O)Oc3ccccc3)CC2)C1,3.98 µM (active),–
CC(=O)N1CCC2(CC1)CC(=O)c1cc(OCC(=O)N3CCN(C)CC3)ccc1O2,inactive,–
COC(=O)[C@H]1[C@H](c2ccccc2)C(=O)[C@@]2(O)c3ccccc3O[C@@]12c1ccccc1,–,1.53% [at 11.4 µM]
CCCN1CCC[C@H](c2cccc(O)c2)C1,inactive,–
COc1ccc(C(=O)NC2CC3CCCC(C2)N3CC(C)C)cc1OC (stereo not given),4.47 µM (active),–
CCC1(C)CC(=O)NC(=O)C1,–,3.83% [at 25.6 µM]
C=CCn1c(O)c(C(C)=NCCCN2CCOCC2)c(=O)[nH]c1=O,inactive,–
NO,inactive,–
O=C(c1cc(=O)[nH]c2ccc(Br)cc12)N1CCC2(CC1)OCCO2,inactive,–
Cn1c(O)c(C(=N)COc2ccccc2)c(=O)n(C)c1=O,inactive,–
O=C(O)/C=C(\CC(=O)O)C(=O)O,–,-1.58% [at 11.4 µM]
c1ccc2c(c1)[I+]c1ccccc1-2,3.98 µM (active) and 794 nM (active),–
CN(C)C=C1C(=O)N(C2CCCCC2)C(=O)N(C2CCCCC2)C1=O,inactive,–

Compound,AC50,"activity, negative = inhibition"
C[C@@H]1O[C@H]1P(=O)(O)O,inactive,–
N[C@H](Cc1o[nH]c(=O)c1Cl)C(=O)O,0.158 µM (active),–
CCCN(CCC)[C@@H]1CCc2c(OC)cccc2[C@@H]1C,inactive,–
COc1ccc2[nH]c3c(c2c1)CCN=C3C,0.631 µM (active),–
CC(C)n1cnc2c(C(=O)N[C@H]3CN4CCC3CC4)cc(Cl)cc21,inactive,–
CCCc1cc2c(n1Cc1ccc(C)cc1)C(C)C1CN(C(=O)c3ccccc3)C(C)(C(=O)OC)C21 (stereo not given),inactive,–
CCOC(=O)[C@@H]1[C@@H]2c3ccccc3-c3ccccc3[C@H]2C[C@H]1O,–,-5.13% [at 11.4 µM]
CN1[C@H]2CC(=O)C[C@@H]1[C@@H](O)C2,–,6.02% [at 25.6 µM]
C[C@@H](COc1ccccc1)N(CCCl)Cc1ccccc1,1.58 µM (active),–
N#Cc1ccc(CN2CCCC3(CCN(C(=O)Oc4ccccc4)CC3)C2)cc1,inactive,–
O=C1NC(=S)NC(=O)C1=Cc1cccc2cc3ccccc3cc12,–,-0.164% [at 11.4 µM]
O=C1NC(=O)N(CCNc2ncc(C(F)(F)F)cc2Cl)C(=O)C1/C=N/OCc1c(F)cccc1Cl (stereo not given),inactive,–
O=C(C[C@H](c1ccccc1)c1c(O)c2ccccc2oc1=O)c1ccccc1,–,12.6% [at 11.4 µM]
COc1cc2c(c(OC)c1OC)-c1ccc(O)c(=O)cc1[C@H](N)CC2,inactive,–
COCCNC(=S)NC1CC2CCCC(C1)N2Cc1cccs1 (stereo not given),0.398 µM (active),–
CS(=N)(=O)CC[C@@H](N)C(=O)O (stereo not given in full),inactive,–
CC(=O)[C@@H]1CC[C@H]2[C@H]3CC[C@H]4C[C@@H](O)CC[C@]4(C)[C@@H]3CC[C@]12C,inactive,–
OC1(c2ccc(Cl)cc2)CCN(Cc2c[nH]c3ccccc23)CC1,0.316 µM (active),–
C=C1C/C(=C\C)C(=O)O[C@@H]2CCN3CC=C(COC(=O)[C@@]1(C)O)[C@H]23,–,3.61% [at 25.6 µM]
O=C(Nc1ccc(C(F)(F)F)cc1)c1cccn(Cc2ccc3c(c2)OC(F)(F)O3)c1=O,inactive,–
COc1ccc(CNC(=O)/C=C\c2ccc3[nH]cc(CCN(C)C)c3c2)cc1,inactive,–
NC(N)=NCCN=C(N)N,–,-4.24% [at 11.4 µM]
CC1=CC(=O)C2=C(C)C[C@@H](O)[C@@H]3[C@@H](OC(=O)[C@H]3C)[C@H]12,inactive,–
NCCc1c[nH]c2ccc(C(N)=O)cc12,inactive,–
CC(C)(O)/C=C\C(=O)[C@](C)(O)[C@H]1[C@H](O)C[C@]2(C)[C@@H]3CC=C4[C@@H](C=C(O)C(=O)C4(C)C)[C@]3(C)C(=O)C[C@@]12C,–,-2.8% [at 11.4 µM]
CNCCc1cnc[nH]1,inactive,–
C=C(C)[C@H]1CN[C@H](C(=O)O)[C@@H]1CC(=O)O,inactive,–
